Growth data for eight compounds are collected here from PubChem BioAssay (NCI).

Each structure is given as a SMILES string. Compounds without any hit were thinned out: in the full panel of roughly 83,000, 20% have a hit.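 In brief: 96-well plates, 48 h treatment, single concentration, percent growth endpoint.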 Values without a mark were called inactive. Active and inactive are the calls of the source. The calls were made as follows: active = growth percent below 10; inactive = the rest.

Test in all cases: NCI-60 one-dose screen, 48 h (100 = growth as untreated, 0 = no growth, -100 = all killed)
What all share (settings): 10 µM unless noted

Experiment [1] has as its system SK-MEL-2 melanoma.
Experiment [2] relates to EKVX NSCLC.
Experiment [3] relates to SN12C renal.
Experiment [4] relates to UO-31 renal.
In experiment [5] the test system is TK-10 renal.
The test system of experiment [6] is ACHN renal.
Experiment [7] deals with CAKI-1 renal.
Experiment [8] relates to A498 renal.
The test system of experiment [9] is CCRF-CEM leukemia.
The subject of experiment [10] is MOLT-4 leukemia.
Experiment [11] relates to SR leukemia.
Experiment [12] deals with OVCAR-8 ovarian.
Experiment [13] relates to OVCAR-5 ovarian.
Experiment [14] has as its system OVCAR-4 ovarian.
In experiment [15] the test system is SK-OV-3 ovarian.
For experiment [16], the system named is IGROV1 ovarian.
The subject of experiment [17] is HS 578T breast.
Experiment [18] deals with NCI/ADR-RES ovarian.
Experiment [19] relates to OVCAR-3 ovarian.
The test system of experiment [20] is RPMI-8226 leukemia.

Turning to `S=c1[nH]nc(CSc2ncnc3c2c(-c2ccccc2)cn3-c2ccc(Cl)cc2)o1`, the growth in experiment [1] is 105%; in [2], 92%; in [3] it was 92.8%; in experiment [4], 73%; in [5], 114%; in experiment [6] it was 92.7%. In addition, the growth in [7] was 76.2%; in experiment [8], 94.7%; in experiment [9] it was 90.2%; in experiment [10], 98.1%; in [11] it was 105%; in [12] it was 97.5%. For the same compound, the growth in [13] is 104%; in experiment [14], 95.4%; in [15], 78.2%; in experiment [16], 92.3%; in experiment [17], 94.5%; in experiment [18], 99.3%.
For the compound `C/C(=C(/c1ccc(O)cc1)c1ccc(OCCN(C)C)cc1)c1ccccc1`, the growth is 92.3% in [1]; 83.6% in experiment [2]; 84% in [3]; 65% in experiment [4]; 81.5% in experiment [5]; 89.2% in [6]. For the same compound, the growth in experiment [7] is 84.9%; in experiment [8] it was 102%; in [9], 94.3%; in experiment [10] it was 32.8%; in experiment [11] it was 63.7%; in [13], 87.6%. Moreover, the growth in [14] is 83.2%; in experiment [15] it was 90.2%; in experiment [16] it was 89.1%; in [19] it was 90.2%; in experiment [17], 90%; in experiment [18], 81.3%.
On to `COc1cc(/C=N/N(C)C)ccc1O`, for which the growth in experiment [1] was 101%; in [2], 105%; in [3] it was 94.9%; in [4], 89.1%; in experiment [5] it was 94.5%; in [6], 100%. The growth in experiment [7] is 102%; in [8], 75.7%; in [9] it was 94.5%; in experiment [10] it was 89.7%; in experiment [11], 93%; in [20], 92.4%. The growth was 96.1% in experiment [12]; 115% in experiment [14]; 97.1% in [15]; 104% in experiment [16]; 109% in experiment [19]; 87.3% in [17]. Moreover, the growth in experiment [18] is 107%.
As for `CCOC(=O)CC(=O)c1c(C)cc(C)cc1C`, the growth in experiment [1] is 93.4%; in experiment [2] it was 105%; in [3], 94.1%; in experiment [4], 92.9%; in experiment [5] it was 116%; in experiment [6] it was 83.7%. For the same compound, the growth in [7] is 97%; in [8], 96.8%; in experiment [9] it was 90.9%; in experiment [10], 78.7%; in [20] it was 90.3%; in [12], 102%. In addition, the growth was 84.1% in [13]; 113% in [14]; 105% in [15]; 108% in experiment [16]; 117% in experiment [19]; 91.7% in experiment [17]. Moreover, the growth in [18] is 102%.
As for `Cc1ccc2cnc(N)c(C#Cc3cncc(C(=O)Nc4ccc(CN5CCN(C)CC5)c(C(F)(F)F)c4)c3)c2c1`, the growth is -62.1% (active) in experiment [1]; -93.9% (active) in experiment [2]; -97.5% (active) in experiment [3]; -93.3% (active) in experiment [4]; -94.4% (active) in [5]; -99.6% (active) in experiment [6]. In addition, the growth was -95.1% (active) in experiment [7]; -94.2% (active) in experiment [8]; -45% (active) in [9]; -54.8% (active) in experiment [10]; -31.2% (active) in [11]; -31.4% (active) in [20]. For the same compound, the growth is -85.4% (active) in [12]; -88% (active) in [14]; -17.5% (active) in experiment [15]; -59.8% (active) in [16]; -97.6% (active) in experiment [19]; -39.2% (active) in experiment [17]. In addition, the growth in [18] was -67.2% (active).
On to `CSc1ccc(N=C=C(c2ccccc2)c2ccccc2)cc1`, for which the growth in [1] was 93.5%; in [2], 96.6%; in experiment [3], 81.7%; in experiment [4], 83.5%; in experiment [5] it was 99.6%; in experiment [6], 92.9%. For the same compound, the growth in experiment [7] was 96.9%; in experiment [8] it was 81.8%; in experiment [9] it was 1.03% (active); in [10] it was 34.7%; in experiment [11] it was 50.7%; in experiment [20] it was 88.5%. The growth is 89% in experiment [12]; 110% in experiment [14]; 90.1% in experiment [15]; 95.7% in experiment [16]; 103% in [19]; 86.8% in experiment [17]. The growth in [18] is 104%.
Consider `Nc1cc2ccncc2c2ccccc12`, for which the growth is 45.5% in [1]; 60.4% in [2]; 52.7% in experiment [3]; 51.6% in experiment [4]; 80.6% in experiment [5]; 36.4% in experiment [6]. In addition, the growth is 58.2% in [7]; 67.5% in experiment [8]; 66.9% in experiment [9]; 50.2% in experiment [10]; 0.467% (active) in experiment [11]; 57.6% in [12]. Moreover, the growth is 76.2% in experiment [13]; 82.4% in experiment [14]; 66.2% in [15]; 58.7% in experiment [16]; 75.4% in [19]; 116% in experiment [17]. Moreover, the growth in experiment [18] was 53.2%.
Regarding `Clc1cccc(Nc2nc(Nc3cnc4ccccc4c3)c3[nH]cnc3n2)c1`, the growth in experiment [1] was 81.1%; in experiment [2], 41.3%; in experiment [3], 61.2%; in experiment [4] it was 60.7%; in [5], 114%; in [6], 73.5%. The growth in [7] is 59%; in [8], 60%; in experiment [9], 84.8%; in experiment [10], 90.6%; in experiment [11], 80.8%; in experiment [12], 75.6%. For the same compound, the growth is 89.3% in experiment [13]; 93.9% in [14]; 71.2% in experiment [15]; 62.3% in [16]; 73.6% in experiment [19]; 65.6% in [17]. The growth in experiment [18] was 87.2%.
